Results on 26 compounds are retold here after ChEMBL document CHEMBL3988442, “University of Dundee, Small-Polar-MMV Screening Library” (2021).

In all, about 48,000 compounds went through this assay and about 13,000 (27%) showed an effect of 50% or more. Some of the results follow.

This assay has as its system Wolbachia pipientis. Kind of assay: Anti-Wolbachia Cell-Based Screen. It is filed as functional. More on the design: scale not given: in the data most compounds retested in dose-response had high values. Conditions: 5 µM.
Consider `CCc1ccc(CN2CCC3(CC2)NC(=O)CC3c2ccncc2)o1.O=C(O)C(F)(F)F.O=C(O)C(F)(F)F` (stereo unspecified), for which the “Percent Effect” value came to -16.11%.

For `O=C(NCc1ccccc1)N1CCc2ncnc(NC3CC3)c2CC1`, the “Percent Effect” value is given as 108.7%.

Turning to `CCN(Cc1ccc2c(c1)OCO2)Cc1nc(C)no1`, the “Percent Effect” value is listed as 5.817%.

Consider `COc1ccc(NC(=O)NC(C)Cn2cccn2)cn1` (stereo unspecified), for which the “Percent Effect” value is on record as -4.158%.

Consider `CN(C)C(=O)CNC(CC(F)(F)F)c1ccc(Cl)cc1` (stereo unspecified), for which the “Percent Effect” value stood at 1.329%.

On to `CCN1CC2(CCN(CCOCCO)CC2)CC(c2ccccc2)C1=O` (stereo unspecified), for which the “Percent Effect” value was 6.251%.

With `COCc1nc(CNc2cccc(-c3ncon3)c2)cs1`, the “Percent Effect” value is given as -4.875%.

For `CC(C)CC(CCO)CNC(=O)N1CCCC1(C)C` (stereo unspecified), the “Percent Effect” value is recorded as -11.2%.

Regarding `COCCCNC(=O)Cn1nnc(-c2cc3ccccc3o2)n1`, the “Percent Effect” value is listed as -9.995%.

For `COCCN1CCCC2(CCN(c3cc(C)c(C#N)c(C)n3)C2)C1=O` (stereo unspecified), the “Percent Effect” value is 99.04%.

In the case of `Cc1ccc(NS(=O)(=O)c2cnn(Cc3ccccc3)c2)c(C(=O)O)c1`, the “Percent Effect” value is on record as 100.3%.

Turning to `CC(C)(C)c1cn(C2CCN(C(=O)c3cncnc3)CC2)nn1`, the “Percent Effect” value is reported as 8.941%.

Take `c1cc(-c2noc(-c3cc(C4CC4)[nH]n3)n2)cc(N2CCCCC2)n1`: the “Percent Effect” value came out at -19.77%.

As for `Cc1noc(CCCC(=O)N2CCCCC2c2nccs2)n1` (stereo unspecified), the “Percent Effect” value is 4.452%.

`COC[C@]12COC[C@H]1CN(C(=O)C1CCSCC1)C2`: the “Percent Effect” value is -5.007%.

Turning to `CCc1nc(N2CCCC(CCCOC)(C(=O)O)C2)ncc1C` (stereo unspecified), the “Percent Effect” value was -7.437%.

Regarding `Cn1cc(-c2nc(CN3CCOC(Cn4cccn4)C3)cs2)cn1` (stereo unspecified), the “Percent Effect” value is 14.65%.

As for `Cc1cc(Cc2cccc(C(F)(F)F)c2)cc(C2CCCNC2)n1` (stereo unspecified), the “Percent Effect” value is given as 97.1%.

In the case of `CN1CC[C@H](N(Cc2ccccc2)C2COC2)C[C@H](O)C1`, the “Percent Effect” value was 101.7%.

Turning to `COc1ncccc1CNC(=O)NCCNC(=O)c1ccco1`, the “Percent Effect” value is 0.6647%.

For the compound `COc1cc(C)c(NC(=O)CCn2cccc2)cc1OC`, the “Percent Effect” value was 27.33%.

`O=C(O)C(F)(F)F.O=C(c1ccccc1)N1CCS(=O)(=O)[C@@H]2CCNCC[C@@H]21`: the “Percent Effect” value is -7.979%.

Turning to `CN(CCN1CCCCCC1)C(=O)c1c(O)cccc1O`, the “Percent Effect” value was -5.64%.

On to `CC(C)c1cc(C(=O)N2CCOCC2CC(=O)c2ccco2)nn1C` (stereo unspecified), for which the “Percent Effect” value is recorded as 128.9%.

Turning to `CN(C(=O)CNc1ccc(C#N)cc1)C1CCCCC1`, the “Percent Effect” value is listed as -20.31%.

For `NCC1(CN2CCOCC2)CCCCC1`, the “Percent Effect” value is 7.377%.
